The supplement of paper PMC10849652
The full data set covers some 7,900 targets. This sample favours those with a hit. About 0.6% of all pairs of compound and target were hits.

Assays:
Assay in all cases: log2 fold change, soluble protein after heating vs DMSO (PISA); higher = thermal stabilisation; K562 cells, 10 uM, 30 min; active = over 0.2 and 3.5 SD of the protein, either way, in both replicates (recomputed)
saracatinib = compound: CN1CCN(CCOc2cc(OC3CCOCC3)c3c(Nc4c(Cl)ccc5c4OCO5)ncnc3c2)CC1 [saracatinib]
Method in brief: (§1)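 Values are thermal stability changes relative to control samples and are taken from duplicates. They are stated as log2 fold changes. Before quantification by TMTpro 16plex LC-MS/MS with equalised channel sums, K562 cells at 2×10^6 cells/mL were treated with 10 μM compound for 30 min, heated in aliquots for 3 min across 48°C-58°C, pooled, extracted in PBS with 0.5% NP-40 at 4°C, and centrifuged at 21,000xg for 90 min to give the soluble supernatant.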

sotrastaurin = compound: CN1CCN(c2nc(C3=C(c4c[nH]c5ccccc45)C(=O)NC3=O)c3ccccc3n2)CC1 [sotrastaurin]
Method in brief: as §1

alvocidib = compound: CN1CC[C@H](c2c(O)cc(O)c3c(=O)cc(-c4ccccc4Cl)oc23)[C@H](O)C1 [alvocidib]
Method in brief: as §1

Tubastatin A = compound: CN1CCc2c(c3ccccc3n2Cc2ccc(C(=O)NO)cc2)C1 [Tubastatin A]
Method in brief: as §1

[1] = compound: CNC(=O)C1=CC=CC=C1NC2=NC(=NC=C2Cl)NC3=C(C=C(C=C3)N4CCOCC4)OC
Method in brief: as §1

defactinib = compound: CNC(=O)c1ccc(Nc2ncc(C(F)(F)F)c(NCc3nccnc3N(C)S(C)(=O)=O)n2)cc1 [defactinib]
Method in brief: as §1

rucaparib = compound: CNCc1ccc(-c2[nH]c3cc(F)cc4c3c2CCNC4=O)cc1 [rucaparib]
Method in brief: as §1

[2] = compound: CNc1nc(-c2ccc3c(N)n[nH]c3c2)cc(N2C[C@@H](C(=O)NC3CCCCC3)CC[C@H]2C)n1
Method in brief: as §1

encorafenib = compound: COC(=O)N[C@@H](C)CNc1nccc(-c2cn(C(C)C)nc2-c2cc(Cl)cc(NS(C)(=O)=O)c2F)n1 [encorafenib]
Method in brief: as §1

[3] = compound: COC(=O)[C@H](CCSC)NC(=O)C1=C(C=C(C=C1)NC[C@H](CS)N)C2=CC=CC=C2
Method in brief: as §1

[4] = compound: COC1=CC=C(C=C1)CN2C=CC3=C2C=C(C=C3)C(=O)NO
Method in brief: as §1

filanesib = compound: CON(C)C(=O)N1N=C(c2cc(F)ccc2F)S[C@@]1(CCCN)c1ccccc1 [filanesib]
Method in brief: as §1

zotarolimus = compound: CO[C@H]1C[C@@H]2CC[C@@H](C)[C@@](O)(O2)C(=O)C(=O)N2CCCC[C@H]2C(=O)O[C@H]([C@H](C)C[C@@H]2CC[C@H](n3cnnn3)[C@H](OC)C2)CC(=O)[C@H](C)/C=C(\C)[C@@H](O)[C@@H](OC)C(=O)[C@H](C)C[C@H](C)/C=C/C=C/C=C/1C [zotarolimus]
Method in brief: as §1

idasanutlin = compound: COc1cc(C(=O)O)ccc1NC(=O)[C@@H]1N[C@@H](CC(C)(C)C)[C@](C#N)(c2ccc(Cl)cc2F)[C@H]1c1cccc(Cl)c1F [idasanutlin]
Method in brief: as §1

alisertib = compound: COc1cc(Nc2ncc3c(n2)-c2ccc(Cl)cc2C(c2c(F)cccc2OC)=NC3)ccc1C(=O)O [alisertib]
Method in brief: as §1

[5] = compound: COc1cc2nc(-c3cc(F)ccc3O)nc(N[C@@H]3CNC[C@H]3C(C)(C)O)c2cc1OC
Method in brief: as §1

gefitinib = compound: COc1cc2ncnc(Nc3ccc(F)c(Cl)c3)c2cc1OCCCN1CCOCC1 [gefitinib]
Method in brief: as §1

[6] = compound: COc1cccc2cc(-c3nc([C@H]4CC[C@H](C(=O)O)CC4)n4ncnc(N)c34)[nH]c12
Method in brief: as §1

lapatinib = compound: CS(=O)(=O)CCNCc1ccc(-c2ccc3ncnc(Nc4ccc(OCc5cccc(F)c5)c(Cl)c4)c3c2)o1 [lapatinib]
Method in brief: as §1

pictilisib = compound: CS(=O)(=O)N1CCN(Cc2cc3nc(-c4cccc5[nH]ncc45)nc(N4CCOCC4)c3s2)CC1 [pictilisib]
Method in brief: as §1

Measured: log2 fold change

ATP6V0A2 (UniProt Q9Y487)
UniProt Q9Y487, sequence (Q9Y487 whole entry, looked up): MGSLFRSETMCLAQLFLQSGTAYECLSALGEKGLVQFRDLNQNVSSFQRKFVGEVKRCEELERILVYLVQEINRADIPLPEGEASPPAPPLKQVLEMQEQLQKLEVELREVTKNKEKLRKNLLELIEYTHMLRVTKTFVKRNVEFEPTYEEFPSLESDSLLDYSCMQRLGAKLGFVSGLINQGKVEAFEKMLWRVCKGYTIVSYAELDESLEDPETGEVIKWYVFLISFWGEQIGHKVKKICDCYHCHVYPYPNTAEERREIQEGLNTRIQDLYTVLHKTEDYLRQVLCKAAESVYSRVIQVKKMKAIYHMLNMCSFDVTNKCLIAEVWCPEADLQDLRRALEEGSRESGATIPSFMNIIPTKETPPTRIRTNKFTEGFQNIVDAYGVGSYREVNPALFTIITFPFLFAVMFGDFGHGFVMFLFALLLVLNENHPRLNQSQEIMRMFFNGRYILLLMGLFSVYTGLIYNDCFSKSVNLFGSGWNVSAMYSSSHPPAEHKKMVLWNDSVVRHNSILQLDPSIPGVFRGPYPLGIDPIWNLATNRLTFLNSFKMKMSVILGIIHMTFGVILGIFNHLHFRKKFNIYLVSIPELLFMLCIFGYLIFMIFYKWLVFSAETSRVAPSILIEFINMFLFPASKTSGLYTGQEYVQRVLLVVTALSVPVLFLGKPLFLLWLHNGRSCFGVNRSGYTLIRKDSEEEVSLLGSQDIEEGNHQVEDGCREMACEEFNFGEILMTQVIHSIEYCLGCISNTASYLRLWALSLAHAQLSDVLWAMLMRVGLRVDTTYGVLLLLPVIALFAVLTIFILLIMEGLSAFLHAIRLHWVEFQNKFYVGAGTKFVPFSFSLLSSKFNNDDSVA
inactive: saracatinib -0.009 | sotrastaurin -0.07 | alvocidib 0.036 | Tubastatin A 0.061 | [1] -0.003 | defactinib 0.019 | rucaparib -0.003 | [2] -0.021 | encorafenib 0.043 | [3] -0.039 | [4] -0.029 | filanesib -0.083 | zotarolimus 0.011 | idasanutlin 0.004 | alisertib -0.082 | [5] -0.07 | gefitinib -0.058 | [6] -0.056 | lapatinib 0.016 | pictilisib -0.071

ADD2 (UniProt P35612)
UniProt P35612, sequence (P35612 whole entry, looked up): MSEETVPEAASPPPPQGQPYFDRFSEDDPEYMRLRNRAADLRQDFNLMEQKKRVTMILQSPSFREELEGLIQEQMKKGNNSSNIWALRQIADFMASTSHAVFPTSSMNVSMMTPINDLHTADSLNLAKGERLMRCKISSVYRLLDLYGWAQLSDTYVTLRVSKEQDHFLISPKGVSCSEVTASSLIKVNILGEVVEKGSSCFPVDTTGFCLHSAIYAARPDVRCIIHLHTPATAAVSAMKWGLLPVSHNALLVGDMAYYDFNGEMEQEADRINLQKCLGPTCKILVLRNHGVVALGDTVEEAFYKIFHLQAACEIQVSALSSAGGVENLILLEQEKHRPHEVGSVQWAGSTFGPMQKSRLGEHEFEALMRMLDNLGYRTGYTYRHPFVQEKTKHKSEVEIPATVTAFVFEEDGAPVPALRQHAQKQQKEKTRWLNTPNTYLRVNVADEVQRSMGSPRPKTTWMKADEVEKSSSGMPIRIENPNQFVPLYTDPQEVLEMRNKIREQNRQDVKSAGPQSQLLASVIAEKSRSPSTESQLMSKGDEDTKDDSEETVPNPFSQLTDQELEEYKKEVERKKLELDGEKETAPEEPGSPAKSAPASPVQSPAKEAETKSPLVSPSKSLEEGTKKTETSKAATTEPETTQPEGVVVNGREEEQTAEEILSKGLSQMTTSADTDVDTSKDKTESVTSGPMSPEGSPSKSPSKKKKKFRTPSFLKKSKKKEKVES
inactive: saracatinib 0.049 | sotrastaurin -0.004 | alvocidib -0.031 | Tubastatin A -0.025 | [1] -0.033 | defactinib -0.051 | rucaparib -0.012 | [2] 0.001 | encorafenib -0.025 | [3] -0.003 | [4] 0.047 | filanesib 0.015 | zotarolimus -0.011 | idasanutlin 0.009 | alisertib -0.081 | [5] 0.065 | gefitinib 0.003 | [6] 0.02 | lapatinib -0.026 | pictilisib 0.009

ACSM3 (UniProt Q53FZ2)
UniProt Q53FZ2, sequence (Q53FZ2 whole entry, looked up): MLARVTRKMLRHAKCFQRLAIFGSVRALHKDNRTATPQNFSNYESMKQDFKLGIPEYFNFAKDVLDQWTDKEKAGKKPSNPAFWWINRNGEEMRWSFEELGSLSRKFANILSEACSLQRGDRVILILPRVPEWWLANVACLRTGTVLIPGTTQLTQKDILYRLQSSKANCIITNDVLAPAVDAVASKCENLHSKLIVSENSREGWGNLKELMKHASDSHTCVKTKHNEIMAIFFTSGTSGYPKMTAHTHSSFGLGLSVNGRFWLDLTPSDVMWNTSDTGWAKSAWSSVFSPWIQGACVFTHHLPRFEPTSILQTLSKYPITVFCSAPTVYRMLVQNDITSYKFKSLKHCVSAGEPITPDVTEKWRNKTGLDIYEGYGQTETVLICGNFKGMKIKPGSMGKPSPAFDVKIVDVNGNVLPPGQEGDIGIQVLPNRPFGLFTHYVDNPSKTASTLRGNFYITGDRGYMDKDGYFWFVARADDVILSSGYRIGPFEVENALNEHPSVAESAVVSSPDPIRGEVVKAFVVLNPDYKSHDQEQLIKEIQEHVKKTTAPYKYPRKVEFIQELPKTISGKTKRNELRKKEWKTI
inactive: saracatinib 0.031 | sotrastaurin 0.018 | alvocidib -0.021 | Tubastatin A 0.009 | [1] 0.053 | defactinib -0.148 | rucaparib 0.142 | [2] -0.09 | encorafenib 0.021 | [3] -0.064 | [4] 0.134 | filanesib -0.056 | zotarolimus 0.009 | idasanutlin -0.017 | alisertib -0.033 | [5] 0.101 | gefitinib -0.034 | [6] 0.028 | lapatinib -0.025 | pictilisib 0.198

B4GALNT1 (UniProt Q00973)
UniProt Q00973, sequence (Q00973 whole entry, looked up): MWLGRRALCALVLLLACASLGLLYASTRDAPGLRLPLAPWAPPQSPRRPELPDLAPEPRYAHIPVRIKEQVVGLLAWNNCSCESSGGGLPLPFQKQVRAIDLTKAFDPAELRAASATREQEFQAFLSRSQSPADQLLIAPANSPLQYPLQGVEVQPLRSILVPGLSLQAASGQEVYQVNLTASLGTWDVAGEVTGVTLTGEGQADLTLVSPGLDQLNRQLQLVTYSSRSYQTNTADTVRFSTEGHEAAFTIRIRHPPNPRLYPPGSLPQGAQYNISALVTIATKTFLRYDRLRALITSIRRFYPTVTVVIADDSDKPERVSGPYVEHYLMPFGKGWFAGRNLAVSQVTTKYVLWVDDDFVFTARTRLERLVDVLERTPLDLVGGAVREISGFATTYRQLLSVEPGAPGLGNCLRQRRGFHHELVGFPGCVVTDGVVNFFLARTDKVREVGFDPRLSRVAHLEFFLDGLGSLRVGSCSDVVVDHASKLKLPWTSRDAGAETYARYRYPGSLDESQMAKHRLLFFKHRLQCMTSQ
inactive: saracatinib -0.143 | sotrastaurin -0.07 | alvocidib 0.177 | Tubastatin A -0.057 | [1] -0.021 | defactinib -0.182 | rucaparib 0.017 | [2] 0.025 | encorafenib 0.144 | [3] -0.425 | [4] 0.023 | filanesib 0.092 | zotarolimus 0.081 | idasanutlin 0.093 | alisertib -0.063 | [5] -0.045 | gefitinib 0.119 | [6] 0.112 | lapatinib 0.097 | pictilisib -0.045

ADRM1 (UniProt Q16186)
UniProt Q16186, sequence (Q16186 whole entry, looked up): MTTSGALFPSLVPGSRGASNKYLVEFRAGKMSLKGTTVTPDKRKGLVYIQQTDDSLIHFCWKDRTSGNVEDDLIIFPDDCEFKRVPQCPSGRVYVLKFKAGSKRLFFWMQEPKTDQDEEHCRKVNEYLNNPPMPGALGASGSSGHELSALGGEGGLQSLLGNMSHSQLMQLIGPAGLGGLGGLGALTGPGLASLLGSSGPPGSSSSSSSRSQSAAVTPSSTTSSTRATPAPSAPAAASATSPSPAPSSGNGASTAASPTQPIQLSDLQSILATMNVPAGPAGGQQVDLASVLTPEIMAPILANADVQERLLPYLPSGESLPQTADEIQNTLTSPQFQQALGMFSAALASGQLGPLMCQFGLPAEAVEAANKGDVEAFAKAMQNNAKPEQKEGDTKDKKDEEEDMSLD
inactive: saracatinib -0.086 | sotrastaurin -0.091 | alvocidib 0.042 | Tubastatin A 0.18 | [1] -0.067 | defactinib 0.087 | rucaparib -0.022 | [2] 0.111 | encorafenib 0.108 | [3] 0.017 | [4] 0.088 | filanesib 0.008 | zotarolimus 0.057 | idasanutlin -0.073 | alisertib -0.031 | [5] -0.029 | gefitinib -0.055 | [6] -0.045 | lapatinib 0.022 | pictilisib -0.013

ATP5ME (UniProt P56385)
UniProt P56385, sequence (P56385 whole entry, looked up): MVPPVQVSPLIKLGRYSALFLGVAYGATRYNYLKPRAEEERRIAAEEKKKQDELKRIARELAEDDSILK
inactive: saracatinib 0.026 | sotrastaurin 0.009 | alvocidib 0.04 | Tubastatin A -0.009 | [1] -0.006 | defactinib 0.029 | rucaparib -0.022 | [2] -0.069 | encorafenib -0.07 | [3] 0.023 | [4] -0.023 | filanesib -0.053 | zotarolimus 0.002 | idasanutlin -0.024 | alisertib -0.027 | [5] -0.04 | gefitinib 0.021 | [6] 0.063 | lapatinib -0.001 | pictilisib 0.019

BCL9L (UniProt Q86UU0)
UniProt Q86UU0, sequence (Q86UU0 whole entry, looked up): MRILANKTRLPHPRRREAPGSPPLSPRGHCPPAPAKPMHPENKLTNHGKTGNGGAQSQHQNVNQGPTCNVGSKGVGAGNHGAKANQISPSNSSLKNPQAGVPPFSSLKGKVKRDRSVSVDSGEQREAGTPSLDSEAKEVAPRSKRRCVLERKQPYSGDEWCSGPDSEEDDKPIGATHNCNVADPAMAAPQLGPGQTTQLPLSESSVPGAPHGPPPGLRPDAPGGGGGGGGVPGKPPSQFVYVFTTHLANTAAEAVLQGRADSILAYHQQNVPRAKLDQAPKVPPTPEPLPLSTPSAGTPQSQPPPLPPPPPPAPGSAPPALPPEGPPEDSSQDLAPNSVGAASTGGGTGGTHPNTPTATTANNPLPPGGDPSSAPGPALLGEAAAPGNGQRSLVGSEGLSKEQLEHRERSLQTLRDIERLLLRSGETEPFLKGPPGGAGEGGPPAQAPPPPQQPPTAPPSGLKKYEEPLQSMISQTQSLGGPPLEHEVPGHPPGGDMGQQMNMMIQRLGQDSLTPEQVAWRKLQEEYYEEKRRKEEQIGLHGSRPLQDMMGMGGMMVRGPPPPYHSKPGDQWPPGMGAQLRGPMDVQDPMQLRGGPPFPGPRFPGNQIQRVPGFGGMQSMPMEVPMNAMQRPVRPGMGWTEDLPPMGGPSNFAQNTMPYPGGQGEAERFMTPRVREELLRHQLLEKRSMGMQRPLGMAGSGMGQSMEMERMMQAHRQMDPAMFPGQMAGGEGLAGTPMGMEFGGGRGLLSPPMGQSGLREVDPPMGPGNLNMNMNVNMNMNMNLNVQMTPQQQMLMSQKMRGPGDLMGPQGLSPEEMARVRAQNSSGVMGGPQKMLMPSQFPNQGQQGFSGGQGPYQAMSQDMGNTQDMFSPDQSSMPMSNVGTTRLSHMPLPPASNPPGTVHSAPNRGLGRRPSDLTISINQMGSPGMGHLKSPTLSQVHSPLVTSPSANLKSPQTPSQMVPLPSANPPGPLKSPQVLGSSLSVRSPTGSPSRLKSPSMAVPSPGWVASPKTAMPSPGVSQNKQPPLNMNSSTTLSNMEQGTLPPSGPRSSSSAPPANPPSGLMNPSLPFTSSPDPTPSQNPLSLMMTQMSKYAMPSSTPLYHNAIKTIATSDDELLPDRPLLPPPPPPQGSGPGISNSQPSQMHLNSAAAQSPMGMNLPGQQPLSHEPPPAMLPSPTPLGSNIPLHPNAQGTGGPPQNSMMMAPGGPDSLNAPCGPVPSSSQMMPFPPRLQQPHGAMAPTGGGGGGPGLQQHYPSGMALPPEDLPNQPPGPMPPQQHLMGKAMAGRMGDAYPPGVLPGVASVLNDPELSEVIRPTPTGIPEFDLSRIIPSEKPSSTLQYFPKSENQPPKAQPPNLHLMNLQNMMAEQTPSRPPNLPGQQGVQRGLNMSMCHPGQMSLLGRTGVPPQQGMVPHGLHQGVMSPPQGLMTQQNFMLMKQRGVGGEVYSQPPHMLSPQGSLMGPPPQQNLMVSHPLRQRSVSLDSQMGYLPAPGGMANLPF
inactive: saracatinib -0.042 | sotrastaurin 0.042 | alvocidib -0.012 | Tubastatin A 0.053 | [1] -0.017 | defactinib -0.014 | rucaparib 0.026 | [2] -0.092 | encorafenib -0.033 | [3] 0.069 | [4] -0.048 | filanesib 0.017 | zotarolimus -0.043 | idasanutlin 0.028 | alisertib 0.014 | [5] 0.02 | gefitinib 0.034 | [6] -0.067 | lapatinib 0.011 | pictilisib -0.007

AK6 (UniProt Q9Y3D8)
UniProt Q9Y3D8, sequence (Q9Y3D8 whole entry, looked up): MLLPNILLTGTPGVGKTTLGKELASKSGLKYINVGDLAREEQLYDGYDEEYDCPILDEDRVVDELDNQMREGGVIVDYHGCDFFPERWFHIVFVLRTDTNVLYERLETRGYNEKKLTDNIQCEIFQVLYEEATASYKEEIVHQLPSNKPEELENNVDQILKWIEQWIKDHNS
inactive: saracatinib -0.154 | sotrastaurin -0.121 | alvocidib -0.045 | Tubastatin A 0.03 | [1] 0.018 | defactinib -0.095 | rucaparib 0.092 | [2] -0.053 | encorafenib 0.095 | [3] -0.09 | [4] 0.009 | filanesib -0.052 | zotarolimus 0.003 | idasanutlin 0.012 | alisertib -0.035 | [5] 0.053 | gefitinib 0.03 | [6] 0.006 | lapatinib -0.049 | pictilisib -0.01
